Among all 2,100 compounds or so, about 320 (15%) were called active. Another 52% or so got no clear call; they are omitted. Calls come from the whole dose curve; as a rule, active = well fitted cell-killing curve with a large enough effect; inconclusive = small, poorly fitted or top-dose-only effect, or effect the other way; inactive = flat fitted curve, though single readings scatter. This is one part of the list.
Assay: Viability Counterscreen for CMV-Luciferase Assay of Inhibitors of ATXN expression; note: nearly all actives have a fitted effect of over 55% in size
Settings: HEK-293 CMV-luciferase cells viability, protease fluorescence, 24 h; activity change, negative = cytotoxicity: at the top concentration
How it was run: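 HEK-293 cells stably expressing CMV-luciferase, treated 24 hr at 37 °C with compounds (several concentrations). Viability by Gly-Phe-AFC fluorescence (25 uM final, 30 min); reporter by SteadyGlo luminescence after 5 min.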
% is set by controls: 0 for no effect and ±100 for the full control effect; potency is the fitted concentration of half-maximal effect.

SMILES | activity change, negative = cytotoxicity | Potency
OC[C@@H]1CN(Cc2ccncc2)C[C@H](n2cnc3c(N4CCN(c5ccccc5)CC4)ncnc32)O1 | -2.73% (inactive) | 
O=c1[nH]c(CN2CCN(c3ncccn3)CC2)nc2c(Br)cc(Br)cc12 | 13.6% (inactive) | 
O=S(=O)(c1ccc(F)cc1)c1snnc1-c1ccccc1 |  | 10 µM (active)
CN(C)c1nc(N/N=C/c2c[nH]c3ccccc23)nc(N2CCOCC2)n1 | 0.442% (inactive) | 
CC(NC(=O)Nc1cccc([N+](=O)[O-])c1)c1ccc2c(c1)OCO2 (stereo unspecified) | -13.9% (inactive) | 
CN1CCN(c2ccc(-c3cc(NC=O)c4ncc(-c5ccc(F)c(Cl)c5)n4c3)cc2)CC1 | -4.43% [at 57.5 µM] (inactive) | 
Cc1noc2ncnc(N3CCN(c4cccc(Cl)c4)CC3)c12 | 7.33% [at 57.5 µM] (inactive) | 
COc1ccc(C)cc1Nc1nc(N)c2cc(OC)c(OC)cc2n1 | -4.73% (inactive) | 
COc1ccc(CNc2ncnc3c2[nH]c2ccccc23)cc1 |  | 14.1 µM (active)
Cc1cccc(OCCCC(=O)Nc2nccs2)c1 | 7.55% (inactive) | 
COC1=C(C)C(O)=C(C(=O)/C=C/c2ccccc2)C(=O)C1(C)C | -17.6% [at 57.5 µM] (inactive) | 
c1ccc(-c2sc3ccccc3c2-c2ccc(OCCN3CCCC3)cc2)cc1 |  | 35.5 µM (active)
COc1ccccc1-c1cc2nc(-c3ccccc3)cc(N3CCN(C(=O)c4ccoc4)CC3)n2n1 |  | 10 µM (active)
Cc1nc(SC2CC(=O)N(c3ccccc3)C2=O)n[nH]1 (stereo unspecified) | -17.3% [at 57.5 µM] (inactive) | 
COc1cc(/C=C/C(O)=C/C(=O)/C=C/c2ccc(O)cc2)ccc1O | -16.8% (inactive) | 
O=C(N/N=C/c1ccc(O)cc1O)/C(=C/c1ccccc1)CCO | -27.3% (inactive) | 
c1ccc2c(c1)c1c(c3ccccc32)CN2CCCC2C1 (stereo unspecified) | -17.1% [at 57.5 µM] (inactive) | 
O=C(CCCN1CCc2[nH]c3ccc(F)cc3c2C1)c1ccc(F)cc1 | -27.3% [at 57.5 µM] (inactive) | 
CC1Sc2ccc(S(=O)(=O)CCC(=O)N3CCN(c4cccc(Cl)c4)CC3)cc2NC1=O (stereo unspecified) | -24.1% [at 57.5 µM] (inactive) | 
CC(=NNC(=O)c1ccncc1)c1ccc(O)cc1O | 19.1% [at 57.5 µM] (inactive) | 
Cc1ccc(NC(=O)COc2ccc(/C=C3/SC(=Nc4ccccc4)N(Cc4cccnc4)C3=O)cc2)cc1 |  | 17.8 µM (active)
CC(C)C[C@H](NC(=O)c1[nH]cnc1C(=O)Nc1ccc(CNC(=O)OC(C)(C)C)cc1)C(=O)OCc1ccccc1 | -11% (inactive) | 
COc1ccc(N2C3=C(CC4=C2CC(C)(C)CC4=O)C(=O)CC(C)(C)C3)cc1 | -5% (inactive) | 
CC1CCCN(S(=O)(=O)c2ccc(C(=O)Nc3nnc(-c4ccccc4Cl)o3)cc2)C1 (stereo unspecified) | -14% (inactive) | 

SMILES | activity change, negative = cytotoxicity | Potency
COC(=O)C1=C(C)N(c2ccc(Cl)c(Cl)c2)C(=O)C1 | -5.92% (inactive) | 
CC(=O)c1sc(C(C)(C)C)cc1NC(=O)/C=C/C(=O)O | -3.54% [at 57.5 µM] (inactive) | 
O=c1nc(N/N=C/c2ccccn2)cn[nH]1 |  | 7.94 µM (active)
Cn1ncc2c(Nc3cccc(Cl)c3)nc(Nc3cccc(Cl)c3)nc21 | -16.3% [at 57.5 µM] (inactive) | 
OC1(c2ccc(Cl)cc2)CCN(Cc2c[nH]c3ccccc23)CC1 | -9.54% (inactive) | 
CN(CCOc1ccc(Br)cc1)CC(O)COc1ccc(C#N)cc1 (stereo unspecified) | 19.3% [at 57.5 µM] (inactive) | 
CC1(C)COCN1S(=O)(=O)c1ccc(C(=O)Nc2nnc(-c3ccc(Cl)s3)o2)cc1 | -16.1% (inactive) | 
Cc1cc(C)n(CCC(=O)N/N=C/c2ccc(O)cc2O)n1 | -20.7% (inactive) | 
CC(C)Nc1nc(NC(C)C)nc(N(C#N)CCOc2ccc(Cl)cc2Cl)n1 | -13.3% (inactive) | 
CCN(CC)CCC(c1ccc2c(c1)OCO2)c1c(OC)cc(OC)c2c(-c3ccccc3)cc(=O)oc12 (stereo unspecified) |  | 17.8 µM (active)
O=C(N/N=C/c1cc(Br)ccc1O)C(c1ccncc1)N1CCOCC1 (stereo unspecified) | -14.8% [at 57.5 µM] (inactive) | 
Cc1cc(N/N=C\c2ccc(Br)cc2)nc(-n2nc(C)cc2C)n1 | -7.45% [at 57.5 µM] (inactive) | 
Cc1cc(/C=N/n2c(COc3ccccc3)nc3ccccc3c2=O)c(O)c([N+](=O)[O-])c1 |  | 12.6 µM (active)
CCOc1cc(CNCCO)cc(Br)c1OCc1ccccc1 | 2.53% [at 57.5 µM] (inactive) | 
O=C(c1ccc(Cl)s1)N1CCN(c2nc3ccccc3s2)CC1 | 8.44% (inactive) | 
CCc1cc2c(N3CCN(c4nnc(CC)s4)CC3)ncnc2s1 | -8.2% (inactive) | 
N#C/C(=C\c1cccc([N+](=O)[O-])c1)C(=O)NCc1ccc(Cl)cc1 |  | 3.55 µM (active)
O=C(N/N=C/c1cc(Br)ccc1O)c1ccncc1 | -12.8% (inactive) | 
NNc1ncnc2scc(-c3ccc(Cl)cc3)c12 | -15% [at 57.5 µM] (inactive) | 
COc1ccc(Cl)cc1C(=O)Nc1ccccc1N1CCN(C(=O)C(C)C)CC1 | -29.9% [at 57.5 µM] (inactive) | 
CC(C)C[C@H](N)c1cn([C@@H](CCCCN)C(=O)N2CCNCC2)nn1 | 6.2% (inactive) | 
CCn1c(C)cc(C(=O)COC(=O)c2ccccc2[N+](=O)[O-])c1C | -4.45% [at 57.5 µM] (inactive) | 
CCCOc1ccc(C(=O)NC(=S)NNC(=O)c2c(-c3ccccc3)noc2C)cc1 | -3.9% (inactive) | 
COc1cccc(-c2cc3nc(-c4ccccc4)cc(N4CCN(C(=O)c5ccoc5)CC4)n3n2)c1 | -24.5% (inactive) | 

SMILES | activity change, negative = cytotoxicity | Potency
CCn1c2ccccc2c2cc(NC(=O)COC(=O)c3cc(S(=O)(=O)N4CCCCC4)ccc3Cl)ccc21 | 12.4% (inactive) | 
O=C(Cc1ccccc1)N/N=C/c1cc(Br)cc(Br)c1O | -0.659% (inactive) | 
Cn1c(/C=C/c2cccc([N+](=O)[O-])c2)c([N+](=O)[O-])c(=O)n(C)c1=O |  | 14.1 µM (active)
C=CCc1cccc(/C=N/NC(=O)CNc2ccccc2)c1O | -12.7% (inactive) | 
CCOC(=O)c1c(C)nn(-c2ccc(NC(=O)/C=C/C(=O)O)cc2)c1C | -16.6% [at 57.5 µM] (inactive) | 
CCCc1ccc(O)c(N=Cc2cc(Br)cc(OCC)c2O)c1 | -3.44% [at 57.5 µM] (inactive) | 
O=C(Nc1cccc2ccccc12)OC1C=CS(=O)(=O)C1 (stereo unspecified) | -14.6% (inactive) | 
COc1ccc(-c2c[n+]3c(n2-c2ccc(C)cc2)CCCCC3)cc1 |  | 12.6 µM (active)
COc1ccc(NC(=O)c2oc3ccc(S(=O)(=O)N4CCC5(CC4)OCCO5)cc3c2C)cc1 | -13.9% (inactive) | 
O=C(N/N=C/c1cc(Cl)ccc1O)c1ccccc1Br | 6.59% [at 57.5 µM] (inactive) | 
O=C(N/N=C/c1ccc([N+](=O)[O-])s1)c1ccccc1Br |  | 20 µM (active)
NNc1ncnc2sc3c(c12)CCC3 | -10.3% [at 57.5 µM] (inactive) | 
CCOC(=O)N1CCN(Cc2cc(Cl)c3cccnc3c2O)CC1 | -27.9% (inactive) | 
CCC(=O)OC1(C(C)=O)CCC2C3CCC4=CC(=O)CCC4(C)C3CCC21C (stereo unspecified) | -2.45% [at 57.5 µM] (inactive) | 
CCOC(=O)[C@H]1[C@H]2COc3ccc(OC)cc3[C@@H]2N2C(=O)c3cc(OC)c(OC)cc3NC(=O)[C@@]12C | -12.3% (inactive) | 
CCn1c2ccccc2c2cc(/C=C(/C#N)C(N)=S)ccc21 | -29.2% (inactive) | 
CC(C)N(C(=O)COC(=O)c1ccccc1C(=O)c1ccc(Cl)c([N+](=O)[O-])c1)C(C)C | -28.3% (inactive) | 
Nc1nc(NCCc2ccccc2)nc(NCc2ccccc2)c1[N+](=O)[O-] | -23.9% [at 57.5 µM] (inactive) | 
CCN(CC)S(=O)(=O)c1ccc(C(=O)Nc2ccc(Cc3ccncc3)cc2)cc1 | 3.95% [at 57.5 µM] (inactive) | 
Cc1ccc(-c2cc(-c3ccccc3)nc(NN)n2)cc1 | -26.4% [at 57.5 µM] (inactive) | 
Cc1ccc(Nc2c(-c3ccccn3)nc3cc(C)ccn23)cc1 |  | 3.55 µM (active)
CC(C)COCc1ccc(O)c2ncccc12 | -13.8% (inactive) | 
O=C(COC(=O)c1cc([N+](=O)[O-])ccc1N1CCOCC1)Nc1ccc(Cl)cn1 |  | 14.1 µM (active)
